These results are taken from PubChem BioAssay.

Activity calls are given as the source filed them.

Assay [1] can be described thus: binders of probe aFSTL3 on microarray, primary screen, stem cell growth factor project, biochemical, small-molecule microarray, fluorescence 635/667 (AID 1064).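 Also: measures binding of the biotinylated anti-FSTL3 antibody to printed compounds.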 Particulars: higher = more signal.
Assay [2] can be described thus: binders from COS7 lysate, DM2A8 probe, primary screen, torsin A project, cell lysate, small-molecule microarray, fluorescence 635/667 (AID 1065). Particulars: higher = more signal, COS7 lysate expressing mutant human TOR1A.
The nature of assay [3]: binders of probe aFGF2 on microarray, primary screen, stem cell growth factor project, biochemical, small-molecule microarray, fluorescence 635/667 (AID 1067).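 Also: measures binding of biotinylated aFGF2 protein to printed compounds on slides; z-score merges feature fluorescence and signal-to-noise across triplicate slides.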 Particulars: higher = more signal.
A short description of assay [4]: binders of probe aFGF10 on microarray, primary screen, stem cell growth factor project, biochemical, small-molecule microarray, fluorescence 635/667 (AID 1071).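 Also: score merges 667 nm spot intensity and signal to noise from triplicate slides.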 The conditions noted are these: higher = more signal.
The target in assay [5] is Neurogenic locus notch homolog protein 2 (Homo sapiens) (UniProt Q04721). The assay can be described thus: Notch2 binders on small-molecule microarrays, primary screen, biochemical, small-molecule microarray, 635 nm fluorescence, stem cell growth factors (AID 1073). The conditions noted are these: Notch2 binding, higher = more signal.
In assay [6] the target is Pro-neuregulin-1, membrane-bound isoform (Homo sapiens) (UniProt Q02297). The assay can be described thus: NRG1 binders on small-molecule microarrays, primary screen, psychiatric disease protein project, biochemical, small-molecule microarray, fluorescence 635/667 (AID 1075).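 Also: score combines 667 nm spot fluorescence with signal to noise.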 Particulars: NRG1 binding, 635 nm fluorescence, higher = more signal.
Assay [7] has as its system Neuregulin-1 EGF-like domain. The assay can be described thus: binders of neuregulin-1 EGF-like domain, primary screen, biochemical, small-molecule microarray, 635 nm fluorescence (AID 1081).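 Also: binding of the protein to compounds printed on small-molecule microarray slides.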 The conditions noted are these: small-molecule microarray binding, higher = more signal.
Assay [8] is described as follows: FRG1 promoter luciferase signal modulators, primary screen, FRG1 inhibition for FSHD, cell-based, C2C12 myotubes, firefly/Renilla luciferase, luminescence (AID 1084). The conditions noted are these: higher = more signal, called active from +8 up or from −8 down.
A short description of assay [9]: binders of probe aFST on microarray, primary screen, stem cell growth factor project, biochemical, small-molecule microarray, fluorescence 635/667 (AID 1086).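 Also: score merges 667 nm fluorescence with signal-to-noise of each printed compound spot.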 Particulars: higher = more signal.
Assay [10] can be described thus: binders of probe aHhip on microarray, primary screen, stem cell growth factor project, biochemical, small-molecule microarray, fluorescence 635/667 (AID 1087).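 Also: score merges spot fluorescence at 667nm with spot signal to noise ratio.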 Particulars: higher = more signal.

Sequence of Pro-neuregulin-1, membrane-bound isoform (Homo sapiens) (Q02297 whole entry, looked up, the tested form may be a part, canonical isoform): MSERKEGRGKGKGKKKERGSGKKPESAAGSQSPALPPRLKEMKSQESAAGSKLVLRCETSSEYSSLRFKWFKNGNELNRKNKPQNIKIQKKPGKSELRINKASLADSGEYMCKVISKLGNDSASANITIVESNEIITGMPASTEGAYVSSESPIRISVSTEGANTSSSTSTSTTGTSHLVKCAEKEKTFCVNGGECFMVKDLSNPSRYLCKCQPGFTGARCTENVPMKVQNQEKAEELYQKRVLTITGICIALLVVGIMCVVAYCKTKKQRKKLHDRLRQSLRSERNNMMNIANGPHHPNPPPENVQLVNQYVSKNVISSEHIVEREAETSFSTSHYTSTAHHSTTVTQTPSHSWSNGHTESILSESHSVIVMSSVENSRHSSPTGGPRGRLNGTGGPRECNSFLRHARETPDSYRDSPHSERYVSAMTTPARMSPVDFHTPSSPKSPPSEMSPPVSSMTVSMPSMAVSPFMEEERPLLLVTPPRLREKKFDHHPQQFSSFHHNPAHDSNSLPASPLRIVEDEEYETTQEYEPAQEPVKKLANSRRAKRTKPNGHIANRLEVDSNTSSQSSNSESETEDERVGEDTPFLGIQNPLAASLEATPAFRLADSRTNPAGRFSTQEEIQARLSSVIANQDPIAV
Sequence of Neurogenic locus notch homolog protein 2 (Homo sapiens) (Q04721 whole entry, looked up, canonical isoform): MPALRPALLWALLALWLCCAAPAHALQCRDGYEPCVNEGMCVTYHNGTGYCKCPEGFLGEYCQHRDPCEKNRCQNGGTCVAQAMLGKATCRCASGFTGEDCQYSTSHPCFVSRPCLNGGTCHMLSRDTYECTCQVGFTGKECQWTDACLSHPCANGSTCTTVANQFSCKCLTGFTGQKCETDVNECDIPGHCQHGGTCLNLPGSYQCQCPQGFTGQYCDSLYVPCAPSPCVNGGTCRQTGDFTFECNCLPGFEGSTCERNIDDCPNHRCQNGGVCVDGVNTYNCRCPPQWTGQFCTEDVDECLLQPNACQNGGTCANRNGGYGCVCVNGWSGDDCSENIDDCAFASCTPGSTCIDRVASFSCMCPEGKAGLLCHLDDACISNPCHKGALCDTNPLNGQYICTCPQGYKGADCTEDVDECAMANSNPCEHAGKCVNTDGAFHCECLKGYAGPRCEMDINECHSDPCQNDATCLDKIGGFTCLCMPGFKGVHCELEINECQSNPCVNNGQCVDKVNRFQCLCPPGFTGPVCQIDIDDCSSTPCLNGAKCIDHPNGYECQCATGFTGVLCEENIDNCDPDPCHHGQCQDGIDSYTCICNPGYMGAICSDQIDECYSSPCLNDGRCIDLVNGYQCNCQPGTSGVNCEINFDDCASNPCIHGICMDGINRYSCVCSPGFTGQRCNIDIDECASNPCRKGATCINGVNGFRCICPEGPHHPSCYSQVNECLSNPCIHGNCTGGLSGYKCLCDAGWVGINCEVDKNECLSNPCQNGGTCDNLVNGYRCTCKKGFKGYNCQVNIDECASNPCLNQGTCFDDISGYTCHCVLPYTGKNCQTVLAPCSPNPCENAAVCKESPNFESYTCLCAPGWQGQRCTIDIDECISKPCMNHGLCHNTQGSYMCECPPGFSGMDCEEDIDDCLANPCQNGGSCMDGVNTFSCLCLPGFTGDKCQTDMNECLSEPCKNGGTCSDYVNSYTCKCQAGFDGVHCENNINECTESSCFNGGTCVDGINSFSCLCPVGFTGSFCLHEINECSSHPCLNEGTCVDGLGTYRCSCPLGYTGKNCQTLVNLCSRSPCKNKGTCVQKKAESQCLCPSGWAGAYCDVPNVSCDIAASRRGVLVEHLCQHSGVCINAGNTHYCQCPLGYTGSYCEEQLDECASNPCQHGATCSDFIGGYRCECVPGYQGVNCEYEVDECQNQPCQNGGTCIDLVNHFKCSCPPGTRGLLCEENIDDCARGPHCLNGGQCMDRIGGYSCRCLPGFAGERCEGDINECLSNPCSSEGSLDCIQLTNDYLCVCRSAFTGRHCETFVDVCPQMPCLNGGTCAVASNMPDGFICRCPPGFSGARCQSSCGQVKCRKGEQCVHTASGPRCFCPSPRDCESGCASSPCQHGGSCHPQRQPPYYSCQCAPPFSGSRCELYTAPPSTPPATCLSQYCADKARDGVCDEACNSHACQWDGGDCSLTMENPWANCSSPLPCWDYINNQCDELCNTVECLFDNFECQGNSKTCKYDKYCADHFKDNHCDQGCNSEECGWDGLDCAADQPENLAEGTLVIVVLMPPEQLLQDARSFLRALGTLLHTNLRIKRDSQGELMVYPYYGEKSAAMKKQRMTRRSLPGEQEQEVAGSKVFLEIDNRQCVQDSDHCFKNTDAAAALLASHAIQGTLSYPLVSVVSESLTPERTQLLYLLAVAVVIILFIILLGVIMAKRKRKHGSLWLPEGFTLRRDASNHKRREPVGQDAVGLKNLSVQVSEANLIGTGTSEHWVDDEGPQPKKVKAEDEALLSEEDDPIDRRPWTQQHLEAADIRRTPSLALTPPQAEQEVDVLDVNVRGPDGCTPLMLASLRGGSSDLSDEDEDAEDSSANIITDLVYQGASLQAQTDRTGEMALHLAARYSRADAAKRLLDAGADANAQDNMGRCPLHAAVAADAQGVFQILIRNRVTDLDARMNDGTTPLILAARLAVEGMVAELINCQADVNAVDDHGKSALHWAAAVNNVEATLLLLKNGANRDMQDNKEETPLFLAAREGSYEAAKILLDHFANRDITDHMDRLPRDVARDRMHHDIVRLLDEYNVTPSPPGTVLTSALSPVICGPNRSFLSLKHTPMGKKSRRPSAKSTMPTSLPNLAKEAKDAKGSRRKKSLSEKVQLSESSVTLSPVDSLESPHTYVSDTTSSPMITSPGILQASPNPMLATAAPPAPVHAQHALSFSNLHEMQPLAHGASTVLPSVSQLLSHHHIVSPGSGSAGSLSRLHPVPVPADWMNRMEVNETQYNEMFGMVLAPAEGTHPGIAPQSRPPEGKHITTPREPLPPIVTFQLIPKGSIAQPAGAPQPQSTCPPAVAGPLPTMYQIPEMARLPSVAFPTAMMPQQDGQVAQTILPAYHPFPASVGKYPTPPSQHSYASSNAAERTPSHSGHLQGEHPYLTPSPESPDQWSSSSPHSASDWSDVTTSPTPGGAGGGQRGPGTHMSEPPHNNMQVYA

With `COc1cc([C@@H]2N[C@H](C(=O)O)Cc3c2[nH]c2ccccc32)cc(OC)c1OC`, the composite z-score is -0.534 in [1]; 0.55 in assay [2]; -0.0806 in [3]; 0.28 in assay [4]; 0.507 in assay [5]; 0.0318 in [6]. For the same compound, the composite z-score was -0.205 in [7], -0.134 in assay [9] and 0.338 in assay [10]. In [8], the z-score was -0.643 (inactive).
`CC(C)C[C@@H]1NC(=O)[C@H](CC(C)C)NC(=O)[C@@]23C(=O)N[C@@H](Cc4ccccc4)C2[C@H](C)[C@@]2(C)O[C@H]2C3/C=C/CC/C=C/CNC1=O` (stereo not given in full): the composite z-score in assay [1] was -0.3; in assay [2], -0.135; in assay [3], -0.0805; in assay [4] it was 0.278; in assay [5], 0.242; in assay [6] it was 0.603. Also, the composite z-score in assay [7] is 1; in assay [9], 0.0226; in assay [10] it was -0.201. The z-score in [8] is -0.298 (inactive).
`COc1cc2c(cc1OC)CN(C(=O)[C@H]1[C@@H]3C(=O)O[C@@H](c4ccccc4)[C@@H](c4ccccc4)N3[C@@H](c3ccccc3OCCO)[C@]13C(=O)Nc1ccc(C#CC4(O)CCCCCC4)cc13)CC2`: the composite z-score in assay [1] is -0.0648; in assay [2], 0.705; in assay [3] it was 0.0605; in assay [4] it was 1.01; in assay [5], 1.1; in assay [6] it was 1.76. Moreover, the results for the composite z-score in assay [7], in assay [9] and in assay [10] were 1.35, 0.319 and 0.245, respectively. Further, the z-score in assay [8] is -2.24 (inactive).
Consider `CCC1=C2CN(Cc3ccccc3Br)[C@@H]([C@@H](O)Cc3ccccc3)C2C=CCC1` (stereo not given in full), for which the composite z-score in assay [1] was -0.525; in assay [2] it was -0.12; in assay [3], -0.0858; in assay [4], 0.528; in [5] it was 0.814; in assay [6], 0.421. Further, the composite z-score was 0.817 in assay [7], 0.788 in assay [9] and 0.0881 in [10]. Also, the z-score in [8] was -1.83 (inactive).
For the compound `O=C(O)[C@@H]1Cc2c([nH]c3ccccc23)[C@@H](c2ccccc2)N1`, the composite z-score is -0.675 in assay [1]; -0.15 in assay [2]; -0.109 in assay [3]; 0.35 in assay [4]; 0.464 in assay [5]; 0.144 in assay [6]. Moreover, the composite z-score in assay [7] is 0.125; in assay [9], 0.084; in assay [10], -0.0522. Besides, in [8], the z-score was -0.608 (inactive).
Take `CO[C@H]1COC(=O)[C@H](CCSC)NC(=O)CC=C[C@@H](C)COC(=O)[C@@H](OCc2ccccc2)C=C[C@@H]1C`: the composite z-score in assay [1] is -0.929; in [2] it was 2.45; in assay [3], -0.294; in assay [4], -0.226; in assay [5], -0.206; in assay [6], -0.37. Also, the composite z-score was 0.782 in assay [7], -0.327 in assay [9] and -0.0047 in assay [10]. In addition, the z-score in [8] was -0.592 (inactive).
Take `CO[C@H]1COC(=O)CC=C[C@H](C)[C@@H](OC)COC(=O)CC=C[C@@H]1C`: the composite z-score in [1] was -0.623; in [2], 1.7; in [3], -0.0775; in assay [4] it was 0.227; in assay [5] it was -0.209; in assay [6] it was -0.768. For the same compound, the composite z-score is 0.692 in [7], -0.055 in [9] and -0.0994 in [10]. Also, in assay [8], the z-score is -1.12 (inactive).
Take `C=C(CCCC)/C(=C/C[C@@H](OC(=O)c1ccncc1)c1cccc(OCCO)c1)c1cc(C(=O)OC)ccc1OC`: the composite z-score in [1] was -0.0606; in [2], 0.522; in assay [3], 0.0211; in [4], 0.291; in assay [5], 0.535; in [6], 1.38. In addition, the values for the composite z-score in assay [7], in assay [9] and in assay [10] were 1.26, 0.223 and 0.0722, respectively. For the same compound, the z-score in [8] is 9.67 (active).
For the compound `COC(=O)C1=C(C)N(Cc2ccccc2)c2c(C(=O)OC)c(C(=O)OC)c(C(=O)OC)c(=O)n2[C@@H]1c1ccccc1`, the composite z-score in [1] was -0.274; in assay [2], 0.657; in [3] it was -0.0181; in assay [4] it was 0.282; in assay [5], 0.898; in assay [6] it was 0.289. The composite z-score in assay [7] is 0.721; in assay [9], 0.224; in [10] it was -0.0994. The z-score in [8] was 0.365 (inactive).
`CN1CCC(CCCO)=CC1C1CC1` (stereo not given): the composite z-score in assay [1] is -0.389; in [2], 1.39; in assay [3], -0.199; in assay [4], -0.856; in [5] it was -1.13; in assay [6], -0.345. In addition, the composite z-score in [7] was 0.743; in assay [9], -0.287; in assay [10], -0.251. In addition, the z-score in assay [8] is -0.901 (inactive).
On to `C[C@]1(C(=O)NCc2ccccc2)c2ccccc2C(=O)N(Cc2cc(C(F)(F)F)cc(C(F)(F)F)c2)[C@H]1c1ccc(CO)cc1`, for which the composite z-score in assay [1] was determined as 0.158; in assay [2] it was 1.05; in assay [3] it was 0.168; in assay [4], 0.149; in assay [5], 1.04; in assay [6], 0.196. Moreover, the composite z-score in assay [7] was 1.23; in assay [9], 0.185; in assay [10], -0.359. For the same compound, in assay [8], the z-score was -1.65 (inactive).
In the case of `CCN1C(C)=C(C(=O)OC)[C@@H](c2ccccc2)N2C(=O)[C@](O)(C(=O)OC)[C@@H](c3ccccc3)C(C(=O)c3ccccc3)=C12`, the composite z-score is -0.14 in [1]; 0.36 in [2]; -0.0493 in assay [3]; 0.671 in assay [4]; 0.442 in assay [5]; 0.607 in assay [6]. Moreover, the composite z-score stood at 0.708 in assay [7], 0.0486 in [9] and 0.141 in assay [10]. In addition, the z-score in assay [8] is -4.12 (inactive).
